# Test results reported in PubChem BioAssay.
# “And” between values parts separate entries of the source, which are not always exact repeats. Equal entries are not always repeated. Values without a mark were called inactive. For part of these data: Measured potencies and affinities stand elsewhere. The source made the active and inactive calls. Unless noted, how the calls were made is not given here.
# Legend:
# [1] = antimalarial activity against Dd2 strain (AID 2302;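 active means growth inhibition above 50% at the single 2 µM test dose, taken to imply half-maximal potency below 2 µM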;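 further: 0% = DMSO untreated growth and 100% = chloroquine plus artemisinin killed control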); conditions: P. falciparum Dd2 in RBCs, LDH growth readout, 72 h; at 2 µM; stronger effect = higher value
# [2] = human hepatoma cell viability loss – ATP luminescence, cytotoxicity control for P. falciparum antimalarial project, primary screen (AID 2303;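 active means inhibition above 50%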;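 further: 0% = DMSO wells and 100% = digitonin-killed cells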); conditions: HepG2 viability, 24-48 h, at 10 µM, stronger effect = higher value
# [3] = target: L-lactate dehydrogenase (Plasmodium falciparum (isolate CDC / Honduras)) (UniProt Q27743); assay: PfLDH activity inhibition – cell lysate, 3D7 strain, counter-screen for P. falciparum growth inhibition project (AID 2304);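 further: 0% = vehicle and 100% = reference inhibitor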; conditions: P. falciparum 3D7 crude extract, LDH APAD/NBT absorbance; at 2 µM; stronger effect = higher value
# [4] = inhibition of 3D7 malaria parasite growth – strain 3D7 (AID 2306);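 further: 0% = DMSO wells and 100% = chloroquine plus artemisinin control wells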; conditions: P. falciparum 3D7 erythrocytic growth, LDH absorbance, 72 h; at 2 µM; stronger effect = higher value
# [5] = target: Calcium-dependent protein kinase 1 (Plasmodium falciparum (isolate 3D7)) (UniProt P62344); assay: PfCDPK1 kinase inhibitors, biochemical, TCAMS library (AID 1159585; cut-off not given, nearly all actives have IC50 up to about 0.98 µM;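 further: inhibitors leave more ATP so luminescence rises with inhibition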); conditions: recombinant PfCDPK1, Kinase-Glo ATP depletion luminescence
# [6] = target: Plasmodium falciparum protein kinase 6 (PK6, PF3D7_1337100) (UniProt Q8IDW1); assay: PfPK6 kinase inhibitors, biochemical, TCAMS library (AID 1159586); conditions: recombinant PfPK6, Kinase-Glo ATP depletion luminescence
# [7] = target: Protein kinase 7 (PK7), Plasmodium falciparum 3D7 (PF3D7_0213400) (UniProt Q7YTF7); assay: inhibition of Plasmodium PK7 catalytic activity – biochemical, TCAMS antimalarial set, Kinase-Glo luminescence (AID 1159587); conditions: recombinant PfPK7, Kinase-Glo ATP depletion luminescence
# [8] = target: Calcium-dependent protein kinase 4 (Plasmodium falciparum (isolate 3D7)) (UniProt Q8IBS5); assay: PfCDPK4 kinase inhibitors, biochemical, TCAMS library (AID 1159588; cut-off not given, nearly all actives have IC50 up to about 0.91 µM); conditions: recombinant PfCDPK4, Kinase-Glo ATP depletion luminescence
# Chain of Calcium-dependent protein kinase 4 (Plasmodium falciparum (isolate 3D7)) (Q8IBS5 whole entry, looked up): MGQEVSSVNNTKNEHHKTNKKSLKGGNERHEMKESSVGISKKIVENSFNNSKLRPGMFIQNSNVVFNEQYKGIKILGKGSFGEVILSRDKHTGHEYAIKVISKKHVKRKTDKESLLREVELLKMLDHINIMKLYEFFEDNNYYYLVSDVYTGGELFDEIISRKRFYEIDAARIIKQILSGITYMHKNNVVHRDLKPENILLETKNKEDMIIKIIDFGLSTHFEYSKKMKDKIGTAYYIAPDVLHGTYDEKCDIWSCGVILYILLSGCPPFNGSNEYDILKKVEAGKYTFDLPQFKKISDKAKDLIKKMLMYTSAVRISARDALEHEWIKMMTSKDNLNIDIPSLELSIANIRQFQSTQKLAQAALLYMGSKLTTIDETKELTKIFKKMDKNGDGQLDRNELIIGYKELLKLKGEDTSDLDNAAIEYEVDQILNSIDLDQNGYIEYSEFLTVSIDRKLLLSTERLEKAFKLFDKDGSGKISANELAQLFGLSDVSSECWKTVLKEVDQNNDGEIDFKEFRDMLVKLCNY
# Chain of L-lactate dehydrogenase (Plasmodium falciparum (isolate CDC / Honduras)) (Q27743 whole entry, looked up): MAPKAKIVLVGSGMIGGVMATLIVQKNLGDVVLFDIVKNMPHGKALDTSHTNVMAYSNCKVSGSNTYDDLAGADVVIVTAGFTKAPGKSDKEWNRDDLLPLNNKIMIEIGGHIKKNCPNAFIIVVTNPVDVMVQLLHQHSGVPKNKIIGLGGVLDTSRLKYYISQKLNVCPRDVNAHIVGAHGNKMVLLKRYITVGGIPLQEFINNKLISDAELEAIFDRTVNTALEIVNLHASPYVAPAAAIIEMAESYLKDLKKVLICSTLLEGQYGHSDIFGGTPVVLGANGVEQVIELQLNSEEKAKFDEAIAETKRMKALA
# Chain of Plasmodium falciparum protein kinase 6 (PK6, PF3D7_1337100) (Q8IDW1 1-305): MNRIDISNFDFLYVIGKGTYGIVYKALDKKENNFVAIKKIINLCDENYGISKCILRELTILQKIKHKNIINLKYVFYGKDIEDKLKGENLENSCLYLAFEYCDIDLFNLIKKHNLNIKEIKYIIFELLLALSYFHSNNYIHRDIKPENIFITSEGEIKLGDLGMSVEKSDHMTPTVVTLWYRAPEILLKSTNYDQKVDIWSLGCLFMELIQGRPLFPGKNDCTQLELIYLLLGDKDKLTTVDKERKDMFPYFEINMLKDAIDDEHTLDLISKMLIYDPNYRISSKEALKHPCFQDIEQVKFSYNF
# Chain of Calcium-dependent protein kinase 1 (Plasmodium falciparum (isolate 3D7)) (P62344 whole entry, looked up): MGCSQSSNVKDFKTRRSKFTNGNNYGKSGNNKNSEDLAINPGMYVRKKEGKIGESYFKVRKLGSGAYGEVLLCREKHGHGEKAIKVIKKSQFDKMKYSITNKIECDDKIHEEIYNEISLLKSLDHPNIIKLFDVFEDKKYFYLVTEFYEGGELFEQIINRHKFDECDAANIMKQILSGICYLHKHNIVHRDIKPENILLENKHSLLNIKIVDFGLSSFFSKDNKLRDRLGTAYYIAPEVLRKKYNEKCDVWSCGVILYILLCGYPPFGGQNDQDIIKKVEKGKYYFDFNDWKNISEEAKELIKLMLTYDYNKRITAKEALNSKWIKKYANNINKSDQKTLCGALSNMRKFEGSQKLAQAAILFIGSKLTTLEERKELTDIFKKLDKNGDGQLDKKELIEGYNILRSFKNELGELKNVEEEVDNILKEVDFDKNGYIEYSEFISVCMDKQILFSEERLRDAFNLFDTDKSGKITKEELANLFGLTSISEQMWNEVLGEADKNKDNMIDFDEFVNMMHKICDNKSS
# Chain of Protein kinase 7 (PK7), Plasmodium falciparum 3D7 (PF3D7_0213400) (Q7YTF7 1-343): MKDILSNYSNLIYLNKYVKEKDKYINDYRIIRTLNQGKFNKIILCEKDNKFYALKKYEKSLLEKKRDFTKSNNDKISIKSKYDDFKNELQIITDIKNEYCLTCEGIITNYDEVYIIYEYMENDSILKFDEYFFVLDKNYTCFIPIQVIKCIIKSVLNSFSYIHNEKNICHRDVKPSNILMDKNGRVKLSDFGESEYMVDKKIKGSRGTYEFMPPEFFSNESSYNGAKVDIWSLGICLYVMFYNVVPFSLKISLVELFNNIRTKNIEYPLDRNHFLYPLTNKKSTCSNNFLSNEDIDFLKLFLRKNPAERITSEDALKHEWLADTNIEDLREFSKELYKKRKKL
Compound,growth inhibition [1],inhibition [2],inhibition [3],growth inhibition [4],outcome [5],outcome [6],outcome [7],outcome [8]
CN(c1cc(NC(=O)c2cccs2)ccn1)C1CCN(Cc2ccccc2)CC1,87% (active),-2%,-1%,92% (active),inactive,inactive,inactive,inactive
CC[C@H]1CN2CCc3cc(OC)c(OC)cc3[C@@H]2C[C@@H]1C[C@H]1NCCc2c1cc(OC)c(O)c2Cl,101% (active),51% (active),2%,100% (active),inactive,inactive,inactive,inactive
OC(CNC1CCCCCC1)c1ccc(Cl)c(Cl)c1 (centres undefined),98% (active),-3%,-3%,99% (active),inactive,inactive,inactive,inactive
CCCCC/C=C/C(=O)NC1CCC(CN2CCC(c3c[nH]c4ccccc34)CC2)CC1 (centres undefined),11%,19%,-1%,87% (active),inactive,inactive,inactive,inactive
CC(=O)C1(c2ccccc2)CCN(CCC2(c3ccc(Cl)c(Cl)c3)CN(C(=O)C3CCCC3)CCO2)CC1 (centres undefined),70% (active),11%,1%,88% (active),inactive,inactive,inactive,inactive
Brc1cnc(NC2=NCCN2)c(Br)c1,-1%,-6%,-3%,99% (active),inactive,inactive,inactive,inactive
N#Cc1c(Cl)cccc1Oc1ccc(S(=O)(=O)NC2CCC(CN3CCC(c4c[nH]c5ccccc45)CC3)CC2)cc1 (centres undefined),36% and 16%,31% and 29%,3% and -3%,101% (active) and 85% (active),inactive,inactive,inactive,inactive
CCCCCc1cc(O)c2c(c1)OC(C)(C)CC2C1=CCN(Cc2cccnc2)CC1 (centres undefined),97% (active),15%,-1%,97% (active),inactive,inactive,inactive,inactive
CCOC(=O)c1ccc(CC(C)NCC(O)c2cccc(C(F)(F)F)c2)cc1 (centres undefined),98% (active),5%,-9%,100% (active),inactive,inactive,inactive,inactive
COC(=O)CN(C(=O)/C=C/c1ccc(Cl)c(Cl)c1)C1CCC(CN2CCC(c3c[nH]c4ccccc34)CC2)CC1 (centres undefined),69% (active),31%,-1%,100% (active),inactive,inactive,inactive,inactive
CC(Cc1ccc(OCc2ccccc2)cc1)NCC(O)c1cccc(Cl)c1 (centres undefined),99% (active),50% (active),5%,99% (active),inactive,inactive,inactive,inactive
Cc1c(C(=O)NC2CCC(CN3CCC(c4c[nH]c5ccccc45)CC3)CC2)cnn1-c1c(Cl)cc(Cl)cc1Cl (centres undefined),97% (active),53% (active),4%,100% (active),inactive,inactive,inactive,inactive
CN(c1cc(NC(=O)c2ccc(F)cc2)ccn1)C1CCN(Cc2cccc(C#N)c2)CC1,83% (active),73% (active),1%,97% (active),inactive,inactive,inactive,inactive
CC[C@H]1CN2CC[C@H]1C[C@H]2[C@H](O)c1cc(/C=C/c2ccc(F)cc2)nc2ccc(OC)cc12,99% (active),55% (active),-1%,99% (active),inactive,inactive,inactive,inactive
CC[C@H]1CN2CC[C@H]1C[C@H]2[C@H](O)c1ccnc2ccc(O)cc12,2%,11%,-3%,99% (active),inactive,inactive,inactive,inactive
Cc1[nH]c2ccccc2c1C1=CCN(CCCCC23CCCc4cccc(c42)NC3=O)CC1 (centres undefined),91% (active),9%,-4%,95% (active),inactive,inactive,inactive,inactive
CC(Cc1ccc(OCCOc2ccccc2)cc1)NCC(O)c1cccc(C(F)(F)F)c1 (centres undefined),76% (active),16%,-6%,91% (active),inactive,inactive,inactive,inactive
CC[C@H]1CN2CC[C@@H]1C[C@H]2[C@H](O)c1cc(N2CCCC(C)(C)C2)nc2ccc(OC)cc12,72% (active),25%,3%,101% (active),inactive,inactive,inactive,inactive
